Assay results taken from PubChem BioAssay (NCATS).
Records with an inconclusive call do not appear. Unmarked numbers belong to inactive results. Calls of active or inactive are those of the source. Calls follow the shape of the dose curve; as a rule, active = well fitted curve in the direction sought with a large enough effect; inconclusive = small, poorly fitted or top-dose-only effect, or another doubt; inactive = no such curve, though single readings can be large; an effect the other way counts as inactive or inconclusive.

Assay: qHTS of pediatric cancer cell lines to identify multiple opportunities for drug repurposing: Confirmatory screen for NB-EBc1 cells (AID 1347115);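 also: cells exposed to compound for 48 h before the viability read; nearly all actives have a fitted effect of over 45% in size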; as to activity change, negative = cytotoxic: % is scaled to controls: 0 for no effect and ±100 for the full control effect
Details: NB-EBc1 neuroblastoma cells, viability (cytotoxicity); series mostly up to 45.9 µM; activity change, negative = cytotoxic: at the top concentration
Procedure, shortened: (§1)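 Cells (500-1,000/well) in growth media were settled 5 h at 37 degrees C, then given compounds for 48 h. Viability was read as CellTiter-Glo luminescence. Primary runs used MIPE at 11 points (0.78 nM-46 µM) and NPC at 8 points (0.59 nM-46 µM); follow-ups used 11 points.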
Potency is read from the fitted curve at half-maximal effect.

Row | SMILES | activity change, negative = cytotoxic | Potency
1 | CN1C[C@H](C(=O)N[C@]2(C)O[C@@]3(O)[C@@H]4CCCN4C(=O)[C@H](Cc4ccccc4)N3C2=O)C[C@@H]2c3cccc4[nH]cc(c34)C[C@H]21 | -7.25% | –
2 | C[n+]1cc2c3c(ccc2c2ccc4cc5c(cc4c21)OCO5)OCO3 | – | 3.23 µM (active)
3 | C[C@]12CC[C@@H]3c4ccc(O)cc4C[C@@H](CCCCCCCCCS(=O)CCCC(F)(F)C(F)(F)F)[C@H]3[C@@H]1CC[C@@H]2O (stereo partly specified) | -7.47% | –
4 | C[C@]12C=CC(=O)C=C1CC[C@H]1[C@@H]3C[C@@H](O)[C@](O)(C(=O)CO)[C@@]3(C)C[C@H](O)[C@@]12F | -39.3% | –
5 | NCCCNCCSP(=O)(O)O | 10.1% [at 9.58 µM] | –

Assay: qHTS of pediatric cancer cell lines to identify multiple opportunities for drug repurposing: Confirmatory screen for SJ-GBM2 cells (AID 1347116); also: nearly all actives have a fitted effect of over 60% in size;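 as to activity change, negative = cytotoxic: plate controls were DMSO for no effect and bortezomib for full effect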
Details: SJ-GBM2 glioblastoma cells, viability; series mostly up to 45.9 µM; activity change, negative = cytotoxic: at the top concentration
Procedure, shortened: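 Viability measured as metabolically active cells via CellTiter-Glo luminescence following 48 hours of compound exposure, 11-point dilutions in confirmatory testing. 500-1,000 cells/well plated 5 hours before dosing; controls were DMSO and 2.3 µM bortezomib.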

Row | SMILES | Potency | activity change, negative = cytotoxic [%]
6 | Nc1nc(N)c2nc(-c3ccccc3)c(N)nc2n1 | 9.27 µM (active) | –
7 | C[n+]1cc2c3c(ccc2c2ccc4cc5c(cc4c21)OCO5)OCO3 | 3.62 µM (active) | –
8 | CN/C(=C\[N+](=O)[O-])NCCSCc1ccc(CN(C)C)o1 | – | 11.3
9 | C[C@]12CC[C@@H]3c4ccc(O)cc4C[C@@H](CCCCCCCCCS(=O)CCCC(F)(F)C(F)(F)F)[C@H]3[C@@H]1CC[C@@H]2O (stereo partly specified) | – | -1.13
10 | NCCCNCCSP(=O)(O)O | 0.215 µM (active) | –

Assay: qHTS of pediatric cancer cell lines to identify multiple opportunities for drug repurposing: Confirmatory screen for BT-37 cells (AID 1347117); also: nearly all actives have a fitted effect of over 55% in size;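 as to activity change, negative = cytotoxic: plate controls were DMSO for no effect and bortezomib for full effect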
Details: BT-37 pediatric cancer cells, viability; series mostly up to 45.9 µM; activity change, negative = cytotoxic: at the top concentration
Procedure, shortened: as §1

Row | SMILES | activity change, negative = cytotoxic | Potency
11 | CN1C[C@H](C(=O)N[C@]2(C)O[C@@]3(O)[C@@H]4CCCN4C(=O)[C@H](Cc4ccccc4)N3C2=O)C[C@@H]2c3cccc4[nH]cc(c34)C[C@H]21 | -27.9% | –
12 | C[n+]1cc2c3c(ccc2c2ccc4cc5c(cc4c21)OCO5)OCO3 | – | 1.44 µM (active)
13 | CN/C(=C\[N+](=O)[O-])NCCSCc1ccc(CN(C)C)o1 | 1.85% | –
14 | C[C@]12CC[C@@H]3c4ccc(O)cc4C[C@@H](CCCCCCCCCS(=O)CCCC(F)(F)C(F)(F)F)[C@H]3[C@@H]1CC[C@@H]2O (stereo partly specified) | -15.7% | –
15 | C[C@]12C=CC(=O)C=C1CC[C@H]1[C@@H]3C[C@@H](O)[C@](O)(C(=O)CO)[C@@]3(C)C[C@H](O)[C@@]12F | – | 9.27 µM (active)
16 | NCCCNCCSP(=O)(O)O | 0.812% [at 9.58 µM] | –

Assay: qHTS of pediatric cancer cell lines to identify multiple opportunities for drug repurposing: Confirmatory screen for TC32 cells (AID 1347118);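 also: cells exposed to compound for 48 h before the read; nearly all actives have a fitted effect of over 65% in size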
Details: TC32 Ewing sarcoma cells viability qHTS
Procedure, shortened: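 TC32 cells, 500-1,000/well in growth medium, compound-treated 48 h at 37 °C; viability from CellTiter-Glo luminescence. Primary screen: MIPE 11-point (0.78 nM–46 µM final), NPC 8-point (0.59 nM–46 µM final); confirmatory at 11-point dilutions.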

Row | SMILES | Potency
17 | Nc1nc(N)c2nc(-c3ccccc3)c(N)nc2n1 | 3.69 µM (active)
18 | C[n+]1cc2c3c(ccc2c2ccc4cc5c(cc4c21)OCO5)OCO3 | 1.15 µM (active)
19 | CN/C(=C\[N+](=O)[O-])NCCSCc1ccc(CN(C)C)o1 | 10.4 µM (active)
20 | C[C@]12CC[C@@H]3c4ccc(O)cc4C[C@@H](CCCCCCCCCS(=O)CCCC(F)(F)C(F)(F)F)[C@H]3[C@@H]1CC[C@@H]2O (stereo partly specified) | 8.27 µM (active)
21 | C[C@]12C=CC(=O)C=C1CC[C@H]1[C@@H]3C[C@@H](O)[C@](O)(C(=O)CO)[C@@]3(C)C[C@H](O)[C@@]12F | 6.57 µM (active)
